Data published in the supplement of paper PMC10849652.
About 7,900 targets were measured; listed, in parts, are those with a hit and a random draw of the rest. About 0.6% of all pairs of compound and target were hits.

Experiments:
Assay in all cases: log2 fold change, soluble protein after heating vs DMSO (PISA); higher = thermal stabilisation; K562 cells, 10 uM, 30 min; active = over 0.2 and 3.5 SD of the protein, either way, in both replicates (recomputed)
bafetinib = compound: Cc1ccc(NC(=O)c2ccc(CN3CC[C@H](N(C)C)C3)c(C(F)(F)F)c2)cc1Nc1nccc(-c2cncnc2)n1 [bafetinib]
Summary of the method: (§1)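 K562 cells at 2×10^6 cells/mL were exposed to 10 μM compound for 30 min, then aliquots were heated for 3 min across 48°C-58°C, pooled, and extracted in PBS containing 0.5% NP-40 at 4°C. The supernatant after 21,000xg for 90 min was taken as soluble protein and measured by TMTpro 16plex LC-MS/MS with channel sums equalised. Thermal stability is reported relative to control samples, with values from duplicates. Fold changes are given on a log2 scale.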

[1] = compound: Cc1cccc(CC(=O)N2CCc3c2ccc(-c2cn(C)c4ncnc(N)c24)c3F)n1
Summary of the method: as §1

nilotinib = compound: Cc1cn(-c2cc(NC(=O)c3ccc(C)c(Nc4nccc(-c5cccnc5)n4)c3)cc(C(F)(F)F)c2)cn1 [nilotinib]
Summary of the method: as §1

[2] = compound: Cc1nc(Nc2n[nH]c3c2CN(C(=O)N[C@H](CN(C)C)c2ccccc2)C3(C)C)c2sccc2n1
Summary of the method: as §1

dasatinib = compound: Cc1nc(Nc2ncc(C(=O)Nc3c(C)cccc3Cl)s2)cc(N2CCN(CCO)CC2)n1 [dasatinib]
Summary of the method: as §1

[3] = compound: Cc1ncc(-c2ccnc(Nc3ccc(S(C)(=O)=O)cc3)n2)n1C(C)C
Summary of the method: as §1

[4] = compound: Cn1cc(-c2ccc3c(c2)CCN3C(=O)Cc2cccc(C(F)(F)F)c2)c2c(N)ncnc21
Summary of the method: as §1

tipifarnib = compound: Cn1cncc1[C@@](N)(c1ccc(Cl)cc1)c1ccc2c(c1)c(-c1cccc(Cl)c1)cc(=O)n2C [tipifarnib]
Summary of the method: as §1

mubritinib = compound: FC(F)(F)c1ccc(/C=C/c2nc(COc3ccc(CCCCn4ccnn4)cc3)co2)cc1 [mubritinib]
Summary of the method: as §1

[5] = compound: NC(=O)Nc1cc(-c2cccc(F)c2)sc1C(=O)N[C@H]1CCCNC1
Summary of the method: as §1

[6] = compound: NC(=O)c1cnc(N[C@@H]2CCCC[C@@H]2N)nc1Nc1cccc(-n2nccn2)c1
Summary of the method: as §1

[7] = compound: NC1(c2ccc(-c3nc4ccn5c(=O)[nH]nc5c4cc3-c3ccccc3)cc2)CCC1
Summary of the method: as §1

[8] = compound: NCC(=O)Nc1ccc(-n2nc(C(F)(F)F)cc2-c2ccc3c(ccc4ccccc43)c2)cc1
Summary of the method: as §1

entinostat = compound: Nc1ccccc1NC(=O)c1ccc(CNC(=O)OCc2cccnc2)cc1 [entinostat]
Summary of the method: as §1

vorinostat = compound: O=C(CCCCCCC(=O)Nc1ccccc1)NO [vorinostat]
Summary of the method: as §1

citarinostat = compound: O=C(CCCCCCNC(=O)c1cnc(N(c2ccccc2)c2ccccc2Cl)nc1)NO [citarinostat]
Summary of the method: as §1

silmitasertib = compound: O=C(O)c1ccc2c(c1)nc(Nc1cccc(Cl)c1)c1ccncc12 [silmitasertib]
Summary of the method: as §1

[9] = compound: O=C1NC(=O)C(c2cnc3ccccn23)=C1c1cn2c3c(cc(F)cc13)CN(C(=O)N1CCCCC1)CC2
Summary of the method: as §1

[10] = compound: c1cc(OCCN2CCCCC2)cc(-c2n[nH]c3ccc(-c4nnc[nH]4)cc23)c1
Summary of the method: as §1

[11] = compound: Cn1cc(-c2ccc3nnc(C(F)(F)c4ccc5ncccc5c4)n3n2)cn1
Summary of the method: as §1

Measured: log2 fold change

ATRN (UniProt O75882)
active: [9] -0.538
inactive: bafetinib -0.006 | [1] 0.004 | nilotinib 0.027 | [2] -0.055 | dasatinib -0.047 | [3] 0 | [4] 0.097 | tipifarnib 0.048 | mubritinib -0.027 | [5] -0.007 | [6] -0.023 | [7] -0.073 | [8] -0.031 | entinostat -0.016 | vorinostat -0.006 | citarinostat -0.004 | silmitasertib 0.006 | [10] -0.092

ACP1 (UniProt P24666)
inactive: bafetinib 0.041 | [1] 0.013 | nilotinib 0.078 | [2] -0.071 | dasatinib -0.129 | [3] -0.01 | [4] 0.037 | tipifarnib 0.037 | mubritinib 0.035 | [5] -0.079 | [6] -0.24 | [7] -0.002 | [8] -0.199 | entinostat 0.093 | vorinostat 0.01 | citarinostat 0.012 | silmitasertib 0.088 | [9] -0.074 | [10] -0.014

APH1A (UniProt Q96BI3)
inactive: bafetinib 0.132 | [1] -0.06 | nilotinib -0.037 | [2] -0.04 | dasatinib -0.039 | [3] 0.028 | [4] 0.036 | tipifarnib -0.06 | mubritinib 0.05 | [5] -0.048 | [6] -0.201 | [7] -0.075 | entinostat 0.014 | vorinostat -0.024 | citarinostat 0.055 | silmitasertib 0.006 | [10] 0.085
active: [8] 0.303

ACTBL2 (UniProt Q562R1)
inactive: bafetinib 0.113 | [1] -0.124 | nilotinib 0.579 | [2] -0.067 | dasatinib 0.398 | [3] -0.051 | [11] 0.336 | tipifarnib 0.488 | mubritinib -0.267 | [5] -0.205 | [6] 0.038 | [8] 0.239 | entinostat 0.103 | vorinostat 0.024 | citarinostat -0.585 | silmitasertib -0.129 | [9] -0.051 | [10] -0.1
active: [7] 1.54

AP2A2 isoform 2 (UniProt O94973)
inactive: bafetinib 0.02 | [1] 0.031 | nilotinib -0.027 | [2] 0.009 | dasatinib 0.062 | [3] -0.018 | [4] 0.006 | [11] -0.074 | tipifarnib -0.006 | mubritinib 0.035 | [5] -0.155 | [6] 0.052 | [7] -0.003 | [8] -0.013 | entinostat 0.002 | vorinostat 0.034 | citarinostat -0.023 | silmitasertib -0.016 | [9] -0.113 | [10] -0.156

ARFIP1 isoform 2 (UniProt P53367)
inactive: bafetinib -0.281 | [1] -0.195 | nilotinib -0.147 | [2] -0.049 | dasatinib -0.316 | [3] -0.013 | tipifarnib -0.024 | mubritinib -0.004 | [5] 0.11 | [7] -0.147 | entinostat 0.012 | vorinostat 0.331 | silmitasertib -0.08 | [9] -0.062

APOH (UniProt P02749)
Sequence of UniProt P02749 (P02749 whole entry, looked up): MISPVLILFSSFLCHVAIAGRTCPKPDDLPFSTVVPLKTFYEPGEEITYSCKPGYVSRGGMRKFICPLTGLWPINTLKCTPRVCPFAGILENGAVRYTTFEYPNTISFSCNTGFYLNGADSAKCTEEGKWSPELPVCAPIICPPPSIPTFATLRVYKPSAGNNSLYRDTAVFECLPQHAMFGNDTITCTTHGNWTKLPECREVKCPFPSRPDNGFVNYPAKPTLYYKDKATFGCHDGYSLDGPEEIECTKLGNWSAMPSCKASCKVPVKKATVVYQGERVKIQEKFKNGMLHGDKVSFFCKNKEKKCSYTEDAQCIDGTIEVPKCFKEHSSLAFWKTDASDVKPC
active: bafetinib -1.07
inactive: [1] 0.083 | nilotinib 0 | [2] 0.031 | dasatinib -0.281 | [3] 0.392 | [4] 0.145 | [11] -0.167 | tipifarnib 0.085 | mubritinib -0.346 | [5] -0.094 | [6] -0.109 | [7] -0.414 | [8] 0.065 | entinostat 0.06 | vorinostat 0.354 | citarinostat -0.149 | silmitasertib 0.565 | [10] 0.006

ATIC (UniProt P31939)
Sequence of UniProt P31939 (P31939 whole entry, looked up): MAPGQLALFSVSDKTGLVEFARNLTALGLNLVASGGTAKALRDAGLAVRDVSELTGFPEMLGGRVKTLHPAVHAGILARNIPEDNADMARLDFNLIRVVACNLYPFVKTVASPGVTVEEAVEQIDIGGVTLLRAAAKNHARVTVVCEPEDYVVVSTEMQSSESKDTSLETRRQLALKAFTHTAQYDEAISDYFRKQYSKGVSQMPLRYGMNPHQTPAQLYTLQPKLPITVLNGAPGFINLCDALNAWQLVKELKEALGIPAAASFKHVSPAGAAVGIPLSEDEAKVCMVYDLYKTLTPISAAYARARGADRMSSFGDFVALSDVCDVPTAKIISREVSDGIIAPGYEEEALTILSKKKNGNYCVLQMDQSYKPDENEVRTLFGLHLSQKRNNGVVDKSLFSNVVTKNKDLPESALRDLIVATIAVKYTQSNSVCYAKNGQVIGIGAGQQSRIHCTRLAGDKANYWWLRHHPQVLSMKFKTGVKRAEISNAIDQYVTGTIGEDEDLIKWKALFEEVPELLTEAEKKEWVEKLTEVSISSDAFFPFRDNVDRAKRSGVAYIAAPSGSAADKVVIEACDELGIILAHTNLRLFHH
active: mubritinib 0.206
inactive: bafetinib 0.067 | [1] 0.058 | nilotinib 0.158 | [2] -0.033 | dasatinib 0.022 | [3] -0.006 | [4] 0.104 | [11] 0.048 | tipifarnib -0.047 | [5] -0.023 | [6] 0.001 | [7] 0.03 | [8] -0.009 | entinostat -0.019 | vorinostat -0.026 | citarinostat 0.01 | silmitasertib -0.059 | [9] -0.066 | [10] 0.013

BAP1 (UniProt Q92560)
inactive: bafetinib 0.252 | [1] -0.071 | nilotinib 0.007 | [2] 0.053 | dasatinib -0.031 | [3] 0.006 | [4] -0.086 | [11] -0.064 | tipifarnib 0.076 | mubritinib -0.201 | [5] -0.073 | [6] 0.085 | [7] 0.073 | [8] 0.012 | entinostat -0.054 | vorinostat 0.13 | citarinostat 0.058 | silmitasertib 0.04 | [9] 0.076 | [10] -0.142

BAIAP2 isoform 4 (UniProt Q9UQB8)
Sequence of UniProt Q9UQB8 (Q9UQB8 whole entry, looked up): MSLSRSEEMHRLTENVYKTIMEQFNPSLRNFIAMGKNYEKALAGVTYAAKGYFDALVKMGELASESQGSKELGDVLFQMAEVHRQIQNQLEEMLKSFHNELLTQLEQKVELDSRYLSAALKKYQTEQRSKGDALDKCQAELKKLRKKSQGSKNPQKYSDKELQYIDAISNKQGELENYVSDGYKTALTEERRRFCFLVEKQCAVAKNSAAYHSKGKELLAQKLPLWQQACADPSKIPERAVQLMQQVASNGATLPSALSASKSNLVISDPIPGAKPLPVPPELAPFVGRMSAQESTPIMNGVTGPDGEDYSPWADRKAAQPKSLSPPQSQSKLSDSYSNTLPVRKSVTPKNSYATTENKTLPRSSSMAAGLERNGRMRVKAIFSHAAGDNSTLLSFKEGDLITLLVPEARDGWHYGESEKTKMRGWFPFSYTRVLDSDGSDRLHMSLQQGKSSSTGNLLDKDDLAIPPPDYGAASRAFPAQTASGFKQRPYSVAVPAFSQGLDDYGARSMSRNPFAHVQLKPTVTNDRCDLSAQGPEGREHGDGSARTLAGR
inactive: [4] -0.018 | [5] 0.019 | entinostat -0.095

AFG1L (UniProt Q8WV93)
Sequence of UniProt Q8WV93 (Q8WV93 whole entry, looked up): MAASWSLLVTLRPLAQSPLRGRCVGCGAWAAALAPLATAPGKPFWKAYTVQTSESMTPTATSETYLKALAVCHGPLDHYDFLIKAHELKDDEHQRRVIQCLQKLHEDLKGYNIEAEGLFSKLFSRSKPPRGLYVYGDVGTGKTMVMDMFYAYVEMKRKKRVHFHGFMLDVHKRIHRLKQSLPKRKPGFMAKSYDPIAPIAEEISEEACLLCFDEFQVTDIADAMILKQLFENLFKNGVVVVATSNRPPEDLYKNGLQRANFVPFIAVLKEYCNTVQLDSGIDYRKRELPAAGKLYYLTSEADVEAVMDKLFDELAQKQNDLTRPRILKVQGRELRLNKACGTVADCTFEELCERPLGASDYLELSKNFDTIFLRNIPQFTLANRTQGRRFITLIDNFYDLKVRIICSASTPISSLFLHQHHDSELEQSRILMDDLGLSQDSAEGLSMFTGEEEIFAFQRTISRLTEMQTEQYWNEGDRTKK
inactive: bafetinib -0.041 | nilotinib -0.061 | [2] -0.048 | dasatinib -0.023 | [3] 0.043 | [4] 0.077 | [11] 0.109 | tipifarnib 0.19 | mubritinib 0.031 | [5] -0.021 | [6] 0.008 | [7] 0.019 | [8] -0.178 | entinostat 0.095 | citarinostat -0.004 | silmitasertib 0.009 | [9] -0.009 | [10] -0.057

ATXN7L3 isoform 2 (UniProt Q14CW9)
Sequence of UniProt Q14CW9 (Q14CW9 whole entry, looked up): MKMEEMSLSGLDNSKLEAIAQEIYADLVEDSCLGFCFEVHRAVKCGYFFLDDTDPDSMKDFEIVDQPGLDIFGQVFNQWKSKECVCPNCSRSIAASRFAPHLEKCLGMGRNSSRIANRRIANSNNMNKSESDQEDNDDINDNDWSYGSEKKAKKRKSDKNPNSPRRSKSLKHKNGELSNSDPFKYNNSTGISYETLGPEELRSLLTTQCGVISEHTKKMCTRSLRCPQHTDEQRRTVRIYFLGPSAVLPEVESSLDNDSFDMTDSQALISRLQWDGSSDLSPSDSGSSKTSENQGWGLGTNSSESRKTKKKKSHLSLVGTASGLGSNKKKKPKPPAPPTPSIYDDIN
inactive: bafetinib -0.123 | nilotinib 0.024 | [2] 0.043 | [3] -0.054 | [11] 0.03 | mubritinib 0.086 | [5] 0.182 | [6] 0.033 | [7] 0.207 | entinostat -0.346 | citarinostat -0.087 | silmitasertib -0.373 | [10] 0.051

APAF1 (UniProt O14727)
inactive: [1] 0.042 | nilotinib -0.058 | [2] -0.015 | dasatinib -0.121 | [3] -0.268 | [4] -0.122 | [11] -0.016 | tipifarnib -0.152 | mubritinib -0.032 | [5] 0.016 | [6] 0.033 | [7] -0.116 | [8] -0.104 | entinostat 0.031 | vorinostat 0.048 | citarinostat 0.093 | silmitasertib -0.116 | [9] -0.062 | [10] -0.016

AIF1 (UniProt P55008)
inactive: bafetinib 0.035 | [11] 0.153 | tipifarnib 0.051 | [5] 0.04 | [6] 0.004 | [8] 0.021 | entinostat -0.105 | [9] 0.068

ATF7 isoform 6 (UniProt P17544)
Sequence of UniProt P17544 (P17544 whole entry, looked up): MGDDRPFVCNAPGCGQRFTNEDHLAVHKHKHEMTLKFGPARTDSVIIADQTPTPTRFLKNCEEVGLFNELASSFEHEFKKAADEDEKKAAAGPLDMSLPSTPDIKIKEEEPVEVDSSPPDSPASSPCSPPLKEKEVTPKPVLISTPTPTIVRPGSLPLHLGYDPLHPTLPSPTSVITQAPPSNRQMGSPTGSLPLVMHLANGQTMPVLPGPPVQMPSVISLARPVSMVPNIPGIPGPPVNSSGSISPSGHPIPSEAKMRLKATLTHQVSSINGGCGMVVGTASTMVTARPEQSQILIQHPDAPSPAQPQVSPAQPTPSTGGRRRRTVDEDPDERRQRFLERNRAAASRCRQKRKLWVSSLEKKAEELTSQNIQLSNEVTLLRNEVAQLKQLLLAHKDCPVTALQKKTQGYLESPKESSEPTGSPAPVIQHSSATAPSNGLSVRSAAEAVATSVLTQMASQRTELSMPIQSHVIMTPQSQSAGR
active: dasatinib 0.504
inactive: bafetinib 0.02 | nilotinib -0.026 | [2] -0.081 | [3] -0.019 | [4] 0.055 | [11] -0.266 | tipifarnib 0 | mubritinib 0.018 | [5] -0.113 | [6] 0.138 | [7] -0.123 | [8] 0.268 | entinostat -0.045 | silmitasertib 0.067 | [9] -0.044

ACOX3 (UniProt O15254)
Sequence of UniProt O15254 (O15254 whole entry, looked up): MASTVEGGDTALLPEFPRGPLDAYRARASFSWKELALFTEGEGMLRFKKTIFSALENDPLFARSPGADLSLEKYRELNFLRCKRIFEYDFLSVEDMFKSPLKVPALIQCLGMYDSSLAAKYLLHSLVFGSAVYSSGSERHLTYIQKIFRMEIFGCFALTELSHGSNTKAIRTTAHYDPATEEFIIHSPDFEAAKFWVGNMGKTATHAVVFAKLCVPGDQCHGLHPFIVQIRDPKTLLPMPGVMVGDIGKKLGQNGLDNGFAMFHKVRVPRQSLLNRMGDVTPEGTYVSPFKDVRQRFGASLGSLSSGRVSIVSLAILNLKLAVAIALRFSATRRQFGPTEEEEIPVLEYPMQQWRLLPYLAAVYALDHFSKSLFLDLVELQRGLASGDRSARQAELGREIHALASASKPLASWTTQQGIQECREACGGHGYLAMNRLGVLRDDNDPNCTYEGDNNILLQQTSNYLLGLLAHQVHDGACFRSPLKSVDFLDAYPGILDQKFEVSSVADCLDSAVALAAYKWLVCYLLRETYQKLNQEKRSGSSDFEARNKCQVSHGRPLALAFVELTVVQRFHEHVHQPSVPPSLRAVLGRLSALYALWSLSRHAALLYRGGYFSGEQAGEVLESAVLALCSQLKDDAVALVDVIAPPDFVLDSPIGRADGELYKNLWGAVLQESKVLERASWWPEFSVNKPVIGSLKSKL
inactive: bafetinib 0.053 | nilotinib 0.159 | [2] -0.028 | [3] 0.107 | [4] -0.009 | tipifarnib 0.272 | mubritinib -0.241 | [5] -0.084 | [6] 0.004 | [7] -0.09 | [8] 0.16 | entinostat 0.071 | citarinostat 0.287 | silmitasertib -0.302 | [9] -0.022 | [10] -0.016

ADD3 isoform 2 (UniProt Q9UEY8)
inactive: [1] 0.05 | dasatinib -0.116 | [4] 0.152 | [11] -0.026 | tipifarnib -0.067 | mubritinib -0.007 | [5] 0.03 | [6] 0.059 | [7] -0.009 | [8] -0.002 | entinostat -0.018 | vorinostat -0.119 | citarinostat 0.08 | silmitasertib -0.002 | [9] 0.019 | [10] -0.02

AKNA (UniProt Q7Z591)
Sequence of UniProt Q7Z591 (Q7Z591 whole entry, looked up): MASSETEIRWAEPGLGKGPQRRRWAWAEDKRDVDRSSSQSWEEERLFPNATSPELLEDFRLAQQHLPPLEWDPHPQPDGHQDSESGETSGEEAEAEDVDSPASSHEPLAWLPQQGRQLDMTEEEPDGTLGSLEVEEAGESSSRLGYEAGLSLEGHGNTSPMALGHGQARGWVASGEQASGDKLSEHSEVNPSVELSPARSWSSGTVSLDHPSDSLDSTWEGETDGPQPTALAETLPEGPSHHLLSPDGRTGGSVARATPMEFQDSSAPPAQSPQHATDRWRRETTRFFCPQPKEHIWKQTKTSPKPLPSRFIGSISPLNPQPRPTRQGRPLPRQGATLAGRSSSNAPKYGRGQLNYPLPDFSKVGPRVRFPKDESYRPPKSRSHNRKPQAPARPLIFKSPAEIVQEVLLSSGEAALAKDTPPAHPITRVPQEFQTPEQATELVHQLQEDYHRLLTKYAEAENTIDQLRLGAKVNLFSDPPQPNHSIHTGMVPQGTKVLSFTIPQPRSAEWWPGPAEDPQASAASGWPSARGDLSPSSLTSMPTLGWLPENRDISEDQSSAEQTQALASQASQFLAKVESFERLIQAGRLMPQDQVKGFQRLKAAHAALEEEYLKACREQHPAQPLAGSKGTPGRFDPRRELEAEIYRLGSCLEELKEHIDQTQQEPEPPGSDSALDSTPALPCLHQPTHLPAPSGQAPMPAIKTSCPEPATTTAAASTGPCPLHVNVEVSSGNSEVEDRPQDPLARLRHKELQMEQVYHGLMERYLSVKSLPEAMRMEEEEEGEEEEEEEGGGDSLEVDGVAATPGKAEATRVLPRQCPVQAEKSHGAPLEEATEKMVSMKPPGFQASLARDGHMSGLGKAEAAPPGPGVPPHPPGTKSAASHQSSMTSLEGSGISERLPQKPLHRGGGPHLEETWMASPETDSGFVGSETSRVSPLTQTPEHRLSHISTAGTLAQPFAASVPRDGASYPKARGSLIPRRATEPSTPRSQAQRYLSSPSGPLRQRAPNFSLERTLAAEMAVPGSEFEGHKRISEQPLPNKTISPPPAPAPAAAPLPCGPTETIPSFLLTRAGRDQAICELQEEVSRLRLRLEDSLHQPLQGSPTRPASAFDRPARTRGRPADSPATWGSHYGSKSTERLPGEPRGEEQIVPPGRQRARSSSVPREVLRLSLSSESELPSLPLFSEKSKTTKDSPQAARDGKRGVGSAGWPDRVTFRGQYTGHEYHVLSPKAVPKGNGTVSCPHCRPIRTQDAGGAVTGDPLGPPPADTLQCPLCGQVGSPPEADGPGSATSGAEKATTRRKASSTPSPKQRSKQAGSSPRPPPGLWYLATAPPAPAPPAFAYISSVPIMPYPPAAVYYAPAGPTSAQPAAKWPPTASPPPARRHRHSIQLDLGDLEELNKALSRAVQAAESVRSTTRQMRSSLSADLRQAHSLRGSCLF
active: entinostat 1.72
inactive: [4] -0.134 | tipifarnib 0.215 | [5] -0.069

AZI2 (UniProt Q9H6S1)
inactive: bafetinib -0.049 | nilotinib 0.179 | [2] 0.481 | [3] 0.099 | [11] 0.105 | [5] -0.094 | [8] -0.152 | entinostat 0.041 | citarinostat -0.014 | [10] -0.028

BRMS1 (UniProt Q9HCU9)
inactive: [1] 0.029 | dasatinib 0.035 | mubritinib 0.179 | [6] 0.15 | [7] 0.121 | vorinostat -0.053 | citarinostat -0.097 | silmitasertib -0.042 | [9] -0.033 | [10] -0.178

ARL4A (UniProt P40617)
inactive: bafetinib 0.145 | mubritinib 0.078 | [6] -0.276 | [7] -0.117 | silmitasertib 0.068
